# Bioassay records: PubChem BioAssay, The Scripps Research Institute Molecular Screening Center
# The list is not random: actives were taken first. Their share in the collection is about 4.1%.
# ABHD5-PLIN5 inh: blocks binding of human ABHD5 to perilipin-5 | Split G. princeps luciferase complementation, luminescence, 4 h | inhibition, % at 4 µM | 360,000 tested, 0.78% active | AID 602281;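 active = inhibition above the mean inhibition across every tested compound plus 3 SD, cut at about 22% in these data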
# LEDGF integ inh: blocks HIV-1 LEDGF/p75-dependent DNA integration. inhibition, % at 3.7 µM. TR-FRET IN-LEDGF/p75 DNA integration, Eu/Cy5. 370,000 tested, 0.64% active;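 active = inhibition above the screen-wide mean plus 3 SD, cut at about 13% in these data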;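 also: signal is the Cy5 over europium emission ratio at 671 and 618 nm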
# UHRF1 MBD2 ctr: UHRF1 methyl-DNA binding inhibition | AID 687016 | 370,000 tested, 0.75% active | inhibition, % at 4.4 µM | UHRF1 binding to methylated oligo, TR-FRET; in the data active = inhibition above about 21%;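 also: UHRF1 SRA domain binding a hemimethylated CpG hairpin DNA probe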
# rCAG RNA binder: binds r(CAG) RNA repeats | inhibition, % at 3 µM | AID 651821 | r(CAG) RNA repeat, TO-PRO-1 dye displacement fluorescence | 370,000 tested, 1.3% active;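 active = inhibition above the plate cutoff, the mean of all test compounds on that plate plus 3 SD, cut at about 35% in these data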;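 also: higher means more dye released from RNA so lower well fluorescence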
# PRMT1 inh: PRMT1 (human) inhibition, primary screen | Q99873 | recombinant PRMT1, activity-based probe fluorescence polarization | inhibition, % at 2.79 µM | 370,000 tested, 1.3% active | AID 652257;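 active = inhibition above about 21% made by adding two undisclosed values, limit read from the data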
# MBD2 inh: inhibitors of human MBD2 binding to methylated oligonucleotide; TR-FRET; 370,000 tested, 0.31% active; inhibition, % at 4.4 µM; Q9UBB5; AID 686964; in the data active = inhibition above about 13%
# Target sequence (Q9UBB5 whole entry, looked up): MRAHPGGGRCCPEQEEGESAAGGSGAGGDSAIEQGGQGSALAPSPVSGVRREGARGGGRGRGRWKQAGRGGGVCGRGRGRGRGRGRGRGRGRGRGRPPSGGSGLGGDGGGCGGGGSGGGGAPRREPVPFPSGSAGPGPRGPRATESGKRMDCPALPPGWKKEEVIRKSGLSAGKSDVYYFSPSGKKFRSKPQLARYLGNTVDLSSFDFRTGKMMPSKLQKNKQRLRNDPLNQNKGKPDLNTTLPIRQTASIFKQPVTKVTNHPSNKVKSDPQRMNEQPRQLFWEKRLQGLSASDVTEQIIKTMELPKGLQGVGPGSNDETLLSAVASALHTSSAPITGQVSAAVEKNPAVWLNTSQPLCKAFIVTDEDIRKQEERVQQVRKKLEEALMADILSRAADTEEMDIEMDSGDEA
# PRMT1 confirm: confirmation of human PRMT1 inhibitors. shares compounds with PRMT1 inh. recombinant His-PRMT1, activity-based probe fluorescence polarization. inhibition, % at 2.79 µM. 3,300 tested, 42% active. AID 687036;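 active = mean inhibition across replicates above the hit cutoff derived for the earlier primary screen, cut at about 22% in these data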
# Hits are given with their value; n = inactive; x = no result shown.
SMILES,ABHD5-PLIN5 inh,LEDGF integ inh,UHRF1 MBD2 ctr,rCAG RNA binder,PRMT1 inh,MBD2 inh,PRMT1 confirm
COc1ccccc1NC(=O)CSC1CC(=O)N(c2ccc3c(c2)OCO3)C1=O (centres undefined),n,n,n,n,44,n,35
O=[N+]([O-])c1cnc(Sc2ccncn2)s1,n,n,n,n,26,n,31
COC(=O)c1ccc2nc(-c3cccc(Br)c3)c(Cc3cccc(Cl)c3)n2c1,x,n,n,n,n,n,x
CCN1CC=C2C(C1)C(c1ccc(Cl)s1)C(C#N)=C(N)C2(C#N)C#N (centres undefined),n,n,n,n,30.3,n,36.3
COc1ccc([N+](=O)[O-])cc1NC(=O)/C=C/C(=O)O,n,n,n,n,n,n,x
CC(C)=CC([C@]12C[C@H](CO)N[C@@H]1Nc1ccccc12)S(=O)(=O)c1ccccc1 (some centres undefined),x,n,n,x,n,n,x
O=C(O)CCc1ccc(-c2ccccc2)n1Cc1ccco1,n,18,n,n,33,n,n
CCCC[C@H]1C2CC(OC(=O)Nc3cccc(Cl)c3)C(C2)[C@H]2CCCCN21 (some centres undefined),x,n,n,n,n,n,x
COc1ccc(C2C(C(=O)NCCN(C)C)c3cc(OC)c(OC)cc3C(=O)N2C)cc1OC (centres undefined),n,n,n,n,n,n,x
O=C(NC1CCCCN(Cc2cccc(Cl)c2)C1=O)c1cccc2nsnc12 (centres undefined),x,n,n,n,n,n,x
Cc1cc(C(=O)CSc2nnc(-c3cccnc3)n2-c2ccccc2F)c(C)n1CC1CCCO1 (centres undefined),n,n,n,n,27,n,n
O=C(OCc1cn(Cc2ccc(F)cc2F)nn1)N1CCCC1,x,n,n,n,n,n,x
O=C(NCC1COCCO1)C1CCN(S(=O)(=O)c2cccc3ccccc23)CC1 (centres undefined),x,n,n,n,n,n,x
CCOC(=O)C1=C(CSc2nc(CC)c(C)cc2C#N)OC(N)=C(C#N)C1c1ccccc1 (centres undefined),n,n,n,n,27.8,n,n
CC(=O)C1=C(C)N(Cc2ccc(Br)cc2)C(=S)NC1c1cccc(F)c1 (centres undefined),x,n,n,n,n,n,x
Cc1nnc(N2C(=O)C(O)=C(C(=O)c3ccco3)C2c2ccc(F)cc2)s1 (centres undefined),n,n,n,n,40.0,n,n
O=C(CNSc1ccc([N+](=O)[O-])cc1[N+](=O)[O-])OCc1ccccc1,x,n,n,n,n,n,x
CN1CCc2c(sc3c2C(=O)NC(c2ccco2)N3)C1 (centres undefined),n,n,n,n,27,n,n
Cc1cccc(N2C(=O)C=CC2=O)c1,n,n,n,n,71,n,88
CCCc1c(-c2cccc(Br)c2)ncn1CCc1ccccc1OC,x,n,n,n,n,n,x
CCCCNS(=O)(=O)/C=C/c1ccc(F)cc1CNC(=O)OC(C)(C)C,x,n,n,n,n,n,x
CC(C)n1c(=O)[nH][nH]c1=S,n,n,n,n,70,n,91
N#CCc1c(C#N)c(N)nc(N2CCCC(O)C2)c1C#N (centres undefined),n,n,n,n,31,n,n
Nc1c(C(=O)C2CC2)sc2nc(-c3cccs3)cc(C(F)(F)F)c12,n,n,n,n,32,n,n
Cc1cc(Nc2ccccc2Cl)c2ccccc2n1,n,n,n,n,n,n,x
SMILES,ABHD5-PLIN5 inh,LEDGF integ inh,UHRF1 MBD2 ctr,rCAG RNA binder,PRMT1 inh,MBD2 inh,PRMT1 confirm
CCCCOC(=O)C1=C(C)N(C)C(=O)NC1c1cc2c(cc1Br)OCO2 (centres undefined),n,n,n,n,n,n,x
CCOC(=O)C1=C(CSc2nc(-c3ccccc3)ccc2C#N)OC(N)=C(C#N)C1c1ccc(OC)cc1 (centres undefined),n,n,n,n,47.6,n,n
O=C(CC1C(=O)OCC2CCCCN21)Nc1ccccc1C(F)(F)F (centres undefined),n,n,n,n,48,n,n
Cc1ccc(NC(=O)c2ccccc2)cc1,n,n,n,n,n,n,x
COc1ccc(CCNC2CC(=O)N(CCc3ccc(OC)c(OC)c3)C2=O)cc1OC (centres undefined),n,n,n,n,54,n,n
COc1ccc(C2c3cc(OC)c(OC)cc3CCN2C2CC(=O)N(c3ccccc3)C2=O)cc1OC (centres undefined),n,n,n,n,42,n,n
Cc1cc(NC(=O)CSC2=NCCS2)no1,n,n,n,n,39,n,n
CCCc1nc2ccc(C)cn2c1Cc1cccc(F)c1,n,n,n,n,n,n,x
COc1ccc(C2Nc3ccccc3C(=O)N2Cc2ccc(C)o2)cc1COc1c(C)cccc1C (centres undefined),x,n,n,x,39,n,n
Cc1ccc(C2=NN=C(NC(=O)C(F)(F)F)SC2)cc1,n,n,n,n,58,n,61
CCCCNC(=S)N(CCO)Cc1cc2cc3c(cc2[nH]c1=O)OCCO3,n,n,n,n,44,n,n
Cc1ccc([N+](=O)[O-])cc1NC(=O)/C=C/C(=O)O,n,n,40,n,49,n,n
COc1cccc(N2C(=O)CC(N3CCC(C(N)=O)(N4CCCCC4)CC3)C2=O)c1 (centres undefined),n,n,n,n,54,n,n
CC(=O)Nc1ccc(SC[C@H](Cc2ccccc2)N2CCN(CCc3ccccc3)CCC2=O)cc1,n,n,n,n,29,n,42
NNS(=O)(=O)c1ccc(N2CCCC2=O)c([N+](=O)[O-])c1,n,n,n,n,82,n,55
COC(=O)c1ccc(S(=O)(=O)N2CCC(NC(=O)Cc3ccccc3)CC2)cc1,x,n,n,n,n,n,x
Cc1cc(O)c(C2=Nc3ccccc3SC(c3ccc(Cl)cc3)C2)c(=O)o1 (centres undefined),n,n,n,n,37.2,n,n
CCN(CC(=O)NCc1cccs1)CC(=O)Nc1cccc(S(N)(=O)=O)c1,n,n,n,n,44,n,n
COc1cccc(CNC(=O)CSc2ccc(-c3ccco3)nn2)c1,n,n,n,n,n,n,x
Cc1c(C(=O)Nc2ccc(S(N)(=O)=O)cc2)oc2ccc(Cl)cc12,n,n,n,n,n,n,x
N#CCC[C@@H]1CC[C@]2(CCCN(C(=O)c3ccno3)C2)O1,x,n,n,n,n,n,x
CCC[C@H]1[C@@H](NCc2cccs2)CC[C@@]23CCCN2C(=O)CCC[C@@H]13,x,n,n,x,n,n,x
Cc1ccc(OCCCC(=O)Nc2ccc(S(=O)(=O)Nc3ccccn3)cc2)cc1,n,n,n,n,n,n,x
Cc1ccc(-c2nc3ncccn3c2NC(=O)Nc2ccc(F)cc2)cc1,x,n,n,n,n,n,x
